Compounds without any hit were thinned out: in the full panel of roughly 83,000, 20% have a hit.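 Negative percent growth values reflect cell death: -40 means 40% of the cells present at the start died, and -100 means all died.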 A number with no mark means an inactive call. Activity calls are given as the source filed them. Rule for the calls: active = growth percent below 10; inactive = the rest.

One assay has as its system SNB-75 CNS. As to the kind of experiment: NCI-60 one-dose screen, 48 h (100 = growth as untreated, 0 = no growth, -100 = all killed). The settings on record: 10 µM unless noted.
Turning to `COc1ccc2c(c1)C(=O)c1c-2c(OCCCN(C)C)nc2cc(Br)ccc12`, the growth was 79.2%.

Consider `CC(O)c1nc2c(c(=O)n(C)c(=O)n2C)n1C` (centres undefined), for which the growth was 102%.

For the compound `COc1cc(Oc2cc(-c3cccnc3)ccc2NC(=O)Nc2ccc(F)cc2F)cc(OC)c1OC`, the growth was 83.8%.

As for `O=C(/C=C/c1ccccc1Cl)c1ccc(O)cc1`, the growth is 46.7%.

For `CN1CCN(Cc2ccc(NC(=O)c3[nH]ncc3Nc3ccnc4ccnn34)cc2)CC1`, the growth was 63.2%.

Turning to `Cc1cc(C(C)(C)c2cc(C)c(O)c(CN(C)C)c2)cc(CN(C)C)c1O`, the growth was 90.1%.

Regarding `N#Cc1c(N)[nH]c(S)c1C#N`, the growth was 97.2%.

The next assay relates to SNB-19 CNS. The assay is described as above. As to conditions: 10 µM unless noted.
Turning to `CCCCCCCCCCSc1ncnc2nc[nH]c12`, the growth was 74.7%.

Consider `CCCCCCCC/C=C/CCCCCCCC1=NC(C)(C)CN1CCO`, for which the growth was 60.5%.

For `c1cncc(CNc2ccccc2-c2nnc(Nc3ccc4c(c3)OCO4)o2)c1`, the growth was 38.7%.

Consider `COc1ccc(C2CC(c3cccc(Nc4ccnc5cc(Cl)ccc45)c3)=NN2C=O)cc1` (centres undefined), for which the growth is 42.3%.

For the compound `CCCCCCCCCCCCCCCCCC1=NC(C)(C)CN1CCO`, the growth was 38.2%.

For `COc1cc(C2CC(c3ccc(C)cc3)=NN2C(C)=O)ccc1Oc1ccnc2cc(Cl)ccc12` (centres undefined), the growth is 58.1%.

Another assay deals with U251 CNS. The assay is described as above. As to conditions: 10 µM unless noted.
With `c1cnc2ccc3ncccc3c2c1`, the growth is 104%.

Take `CCCCCCCCCCSc1ncnc2nc[nH]c12`: the growth was 68.8%.

For the compound `Clc1ccc2c(Nc3ccc4oc(NCCN5CCCC5)nc4c3)ccnc2c1`, the growth is 70.1%.

In the case of `CCN(CC)CCCNCCCNc1cc(OC)cc2cccnc12`, the growth is 77.9%.

Consider `CCCCCCCCCCCCNc1ncnc2[nH]ncc12`, for which the growth is 87.7%.

Consider `CCCCCCCC/C=C/CCCCCCCC1=NC(C)(C)CN1CCO`, for which the growth is -35.5% (active).

For `O=C(CN1CCCCC1)Sc1nnc2sc3ccccc3n12`, the growth was 98.5%.

Consider `c1cncc(CNc2ccccc2-c2nnc(Nc3ccc4c(c3)OCO4)o2)c1`, for which the growth is 23%.

Regarding `CC(=O)NC1(C(=O)O)CCCC1`, the growth is 107%.

Take `CCCCCCCCCCCCCCCCN=C(CC(=O)O)C(=O)O`: the growth was 101%.

Turning to `c1ccc(N2CCN(c3nncc4ccccc34)CC2)nc1`, the growth is 96.9%.

For the compound `O=c1[nH]c(Cl)nc2c1cnn2-c1ccccc1`, the growth is 100%.

`ClC1=C(Cl)C(Cl)=C(Cl)C1=C/C=C/c1ccccc1`: the growth is -93.3% (active).

Take `CN(CC(=O)N(Cc1ccc(C2CCCCC2)cc1)c1ccc(C(=O)O)cc1)S(=O)(=O)c1c(F)c(F)c(F)c(F)c1F`: the growth is -25.4% (active).

`COc1ccc(C2CC(c3cccc(Nc4ccnc5cc(Cl)ccc45)c3)=NN2C=O)cc1` (centres undefined): the growth is 16.5%.

For the compound `CCCCCCCCCCCCCCCCCC1=NC(C)(C)CN1CCO`, the growth was -57.9% (active).

Consider `COc1ccc(CCN2CCCN3C2=Nc2ccccc2S3(=O)=O)cc1`, for which the growth is 30%.

On to `CCOC(=O)c1cc(-c2cccnc2)nc2c(Cl)cc(Cl)cc12`, for which the growth is 70.3%.

On to `CCC(C)(C)C(=O)O[C@H]1C[C@@H](C)C=C2C=C[C@H](C)[C@H](CC[C@@H]3C[C@@H](O)CC(=O)O3)[C@H]21`, for which the growth was 4.81% (active).

Consider `O=C1C(=O)c2ccc(Br)cc2-c2cc(Br)ccc21`, for which the growth was -31.8% (active).

Turning to `CCOC(=O)c1c(C)c(C(=O)OCC)n(C)c1C`, the growth was 99.5%.

On to `COc1ncc(-c2ccc3nccc(C#CCN4CCN(S(C)(=O)=O)CC4)c3c2)cc1NS(=O)(=O)c1ccc(F)cc1F`, for which the growth was 6.79% (active).

In the case of `COc1ccc2c3c(c(OCCCN(C)C)nc2c1)-c1ccc(Cl)cc1C3=O`, the growth was -84.9% (active).

`CC1=CC(=O)C(C(C)=Nc2ccccc2Cl)C(=O)O1` (centres undefined): the growth is 103%.

With `C=C(C[C@](O)(C(=O)/C=C/c1ccc(Cl)cc1)C(=O)OC)c1ccccc1`, the growth is 28.6%.

As for `COc1cc(C2CC(c3ccc(C)cc3)=NN2C(C)=O)ccc1Oc1ccnc2cc(Cl)ccc12` (centres undefined), the growth was 14.7%.

For `CSc1ncc2ncn(C3OC(CO)C(O)C3O)c2n1` (centres undefined), the growth is 103%.

For `COc1ccc2nc3cc(Cl)ccc3c(Nc3cc(C(C)C)c(O)cc3C)c2c1`, the growth is 19.5%.

Take `O=C(Nc1ccc(Cl)cc1Cl)Nc1ccc(-c2cccnc2)cc1N1CCC(CO)CC1`: the growth was 29.8%.

For the compound `COc1ccc2c(c1)C(=O)c1c-2c(OCCCN(C)C)nc2cc(Br)ccc12`, the growth is -75.7% (active).

For `CC(O)c1nc2c(c(=O)n(C)c(=O)n2C)n1C` (centres undefined), the growth was 102%.

These data come from PubChem BioAssay (NCI).
